What all share (test): DAPPL (digital affinity profiling via proximity ligation, sequencing); 10 mM Tris-HCl pH 7.5, 50 mM NaCl, 1 mM DTT, 4% glycerol, room temperature, 30 min; GST-TFs on glutathione beads, 16-mer random dsDNA library, 0.1% formaldehyde crosslink after washing; high values mean tight binding
One assay addresses T1, FEV (Homo sapiens, UniProt Q99581 1-238).
T1 sequence: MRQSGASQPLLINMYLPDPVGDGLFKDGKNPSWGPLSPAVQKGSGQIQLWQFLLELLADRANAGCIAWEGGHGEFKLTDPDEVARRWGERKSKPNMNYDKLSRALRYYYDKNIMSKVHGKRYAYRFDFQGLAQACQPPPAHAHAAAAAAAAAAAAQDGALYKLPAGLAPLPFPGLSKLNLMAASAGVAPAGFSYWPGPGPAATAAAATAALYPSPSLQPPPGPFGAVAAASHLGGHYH
Conditions: protein: recombinant; tags: N-terminal GST; dsDNA, one strand shown. A digest of the protocol:
(§1)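 Binding signal is defined as a hexamer's read frequency for one factor over its frequency for the tag-only sample. To obtain reads, GST-fused human transcription factors were expressed in yeast, captured on glutathione beads, barcoded with DNA and pooled with that sample. Pools met 200 nmole of a 16-mer random double-stranded DNA library in Tris/NaCl/DTT/glycerol buffer for 30 min at room temperature before washing, 0.1% formaldehyde crosslinking, proximity ligation (BsaI/T4 ligase, 1 h, 37 °C), PCR and Illumina NextSeq500 sequencing.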

The target in a further assay is ETV5 (Homo sapiens, UniProt P41161 1-510). Conditions: protein: recombinant; tags: N-terminal GST; dsDNA, one strand shown. A digest of the protocol: as §1
The next assay addresses HSF1 (Homo sapiens, UniProt Q00613 1-529). To be noted: protein: recombinant; tags: N-terminal GST; chain copies: 3; dsDNA, one strand shown. The method in brief:
as §1

Another assay addresses T2, SPIC (Homo sapiens, UniProt Q8N5J4 1-248).
T2 sequence: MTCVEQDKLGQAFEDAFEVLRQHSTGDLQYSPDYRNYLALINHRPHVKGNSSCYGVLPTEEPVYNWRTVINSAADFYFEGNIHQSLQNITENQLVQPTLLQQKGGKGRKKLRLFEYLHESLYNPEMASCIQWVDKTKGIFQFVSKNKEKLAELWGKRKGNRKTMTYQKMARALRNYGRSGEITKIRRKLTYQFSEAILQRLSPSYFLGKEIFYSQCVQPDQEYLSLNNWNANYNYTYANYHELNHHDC
To be noted: protein: recombinant; tags: N-terminal GST; dsDNA, one strand shown. The method in brief: as §1

Another assay deals with ELF4 (Homo sapiens, UniProt Q99607 1-663). Conditions: protein: recombinant; tags: N-terminal GST; dsDNA, one strand shown. The method in brief:
as §1

The target in the next assay is T3, ELK4 (Homo sapiens, UniProt P28324-2 1-405).
T3 sequence: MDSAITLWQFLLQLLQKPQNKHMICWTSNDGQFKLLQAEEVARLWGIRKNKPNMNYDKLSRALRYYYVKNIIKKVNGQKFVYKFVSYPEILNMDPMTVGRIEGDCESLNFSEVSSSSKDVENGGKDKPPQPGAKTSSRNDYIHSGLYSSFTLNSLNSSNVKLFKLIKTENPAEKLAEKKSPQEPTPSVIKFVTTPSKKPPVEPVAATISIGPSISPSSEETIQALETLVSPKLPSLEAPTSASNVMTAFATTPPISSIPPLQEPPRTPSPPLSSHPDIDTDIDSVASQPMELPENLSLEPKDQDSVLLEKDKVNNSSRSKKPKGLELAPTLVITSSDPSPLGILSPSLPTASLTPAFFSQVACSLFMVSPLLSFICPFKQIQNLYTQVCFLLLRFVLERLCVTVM
Conditions: protein: recombinant; tags: N-terminal GST; dsDNA, one strand shown. The method in brief:
as §1

The next assay deals with T4, ETV2 (Homo sapiens, UniProt O00321 1-342).
T4 sequence: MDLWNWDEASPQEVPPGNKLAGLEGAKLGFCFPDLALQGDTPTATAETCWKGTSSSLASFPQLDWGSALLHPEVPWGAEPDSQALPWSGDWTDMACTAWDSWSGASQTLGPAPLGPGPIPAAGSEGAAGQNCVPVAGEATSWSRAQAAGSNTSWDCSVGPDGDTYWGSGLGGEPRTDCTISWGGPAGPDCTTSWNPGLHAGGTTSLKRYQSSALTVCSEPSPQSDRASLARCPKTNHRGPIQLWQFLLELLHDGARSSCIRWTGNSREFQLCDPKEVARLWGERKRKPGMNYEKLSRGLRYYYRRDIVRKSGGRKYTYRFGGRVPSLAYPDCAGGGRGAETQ
To be noted: protein: recombinant; tags: N-terminal GST; dsDNA, one strand shown. The method in brief:
as §1

The next assay concerns the target T5, ELF3 (Homo sapiens, UniProt P78545 1-371).
T5 sequence: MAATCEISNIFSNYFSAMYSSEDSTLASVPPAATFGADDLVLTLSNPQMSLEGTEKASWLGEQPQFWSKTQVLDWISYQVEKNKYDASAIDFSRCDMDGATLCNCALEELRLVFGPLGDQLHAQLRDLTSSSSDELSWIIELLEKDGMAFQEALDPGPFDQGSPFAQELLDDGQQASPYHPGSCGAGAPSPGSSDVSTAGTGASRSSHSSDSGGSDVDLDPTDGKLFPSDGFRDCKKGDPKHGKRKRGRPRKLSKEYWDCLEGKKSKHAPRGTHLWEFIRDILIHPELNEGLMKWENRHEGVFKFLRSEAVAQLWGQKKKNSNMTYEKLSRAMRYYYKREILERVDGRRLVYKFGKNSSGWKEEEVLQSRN
Conditions: protein: recombinant; tags: N-terminal GST; dsDNA, one strand shown. The method in brief:
as §1

The target in a further assay is CRX (Homo sapiens, UniProt O43186 1-299). Conditions: protein: recombinant; tags: N-terminal GST; dsDNA, one strand shown. A digest of the protocol: as §1
The next assay concerns the target ETV1 (Homo sapiens, UniProt P50549 1-477). Conditions: protein: recombinant; tags: N-terminal GST; dsDNA, one strand shown. A digest of the protocol: as §1
The target of another assay is T6, ERF (Homo sapiens, UniProt P50548 1-548).
T6 sequence: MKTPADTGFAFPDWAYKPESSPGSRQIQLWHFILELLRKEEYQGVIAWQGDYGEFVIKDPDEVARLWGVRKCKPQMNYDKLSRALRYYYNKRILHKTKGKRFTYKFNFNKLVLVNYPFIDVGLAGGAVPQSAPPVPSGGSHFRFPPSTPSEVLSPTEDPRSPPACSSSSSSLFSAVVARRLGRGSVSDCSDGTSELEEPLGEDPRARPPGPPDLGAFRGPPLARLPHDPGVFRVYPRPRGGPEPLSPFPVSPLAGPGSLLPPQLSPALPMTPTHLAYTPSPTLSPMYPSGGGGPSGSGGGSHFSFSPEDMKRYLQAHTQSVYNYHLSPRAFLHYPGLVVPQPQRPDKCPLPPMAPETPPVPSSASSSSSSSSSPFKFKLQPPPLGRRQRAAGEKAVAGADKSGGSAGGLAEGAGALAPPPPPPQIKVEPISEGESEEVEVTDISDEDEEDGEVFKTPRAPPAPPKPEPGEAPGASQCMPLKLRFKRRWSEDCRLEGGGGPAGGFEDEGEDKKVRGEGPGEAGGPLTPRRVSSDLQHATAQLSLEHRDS
Conditions: protein: recombinant; tags: N-terminal GST; dsDNA, one strand shown. The method in brief: as §1

The target in another assay is T7, ETV3L (Homo sapiens, UniProt Q6ZN32 1-361).
T7 sequence: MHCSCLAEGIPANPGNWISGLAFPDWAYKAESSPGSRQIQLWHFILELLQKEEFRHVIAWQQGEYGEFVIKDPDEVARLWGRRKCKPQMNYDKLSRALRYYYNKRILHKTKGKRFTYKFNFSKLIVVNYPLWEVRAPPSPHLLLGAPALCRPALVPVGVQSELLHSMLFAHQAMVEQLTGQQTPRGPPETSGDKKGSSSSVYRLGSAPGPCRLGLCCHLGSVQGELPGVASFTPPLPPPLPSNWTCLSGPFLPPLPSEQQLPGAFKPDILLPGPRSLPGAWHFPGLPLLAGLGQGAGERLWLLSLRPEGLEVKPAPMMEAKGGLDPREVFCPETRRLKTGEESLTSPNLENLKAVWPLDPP
Conditions: protein: recombinant; tags: N-terminal GST; dsDNA, one strand shown. A digest of the protocol:
as §1

Another assay concerns the target T8, ETS2 (Homo sapiens, UniProt P15036 1-469).
T8 sequence: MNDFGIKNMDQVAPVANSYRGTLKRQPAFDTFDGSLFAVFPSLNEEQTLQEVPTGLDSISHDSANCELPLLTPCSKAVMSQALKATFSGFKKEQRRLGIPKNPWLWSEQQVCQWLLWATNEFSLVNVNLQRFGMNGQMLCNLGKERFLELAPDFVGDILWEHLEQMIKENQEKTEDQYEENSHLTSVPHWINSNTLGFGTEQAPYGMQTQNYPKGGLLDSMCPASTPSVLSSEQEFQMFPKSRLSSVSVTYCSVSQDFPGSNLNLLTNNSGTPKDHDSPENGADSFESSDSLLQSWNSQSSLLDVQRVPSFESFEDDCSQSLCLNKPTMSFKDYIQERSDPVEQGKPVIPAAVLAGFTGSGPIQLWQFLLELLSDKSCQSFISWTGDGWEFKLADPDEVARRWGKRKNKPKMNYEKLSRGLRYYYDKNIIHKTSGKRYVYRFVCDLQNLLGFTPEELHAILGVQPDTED
To be noted: protein: recombinant; tags: N-terminal GST; dsDNA, one strand shown. The method in brief: as §1

Another assay addresses T9, SPDEF (Homo sapiens, UniProt O95238 1-335).
T9 sequence: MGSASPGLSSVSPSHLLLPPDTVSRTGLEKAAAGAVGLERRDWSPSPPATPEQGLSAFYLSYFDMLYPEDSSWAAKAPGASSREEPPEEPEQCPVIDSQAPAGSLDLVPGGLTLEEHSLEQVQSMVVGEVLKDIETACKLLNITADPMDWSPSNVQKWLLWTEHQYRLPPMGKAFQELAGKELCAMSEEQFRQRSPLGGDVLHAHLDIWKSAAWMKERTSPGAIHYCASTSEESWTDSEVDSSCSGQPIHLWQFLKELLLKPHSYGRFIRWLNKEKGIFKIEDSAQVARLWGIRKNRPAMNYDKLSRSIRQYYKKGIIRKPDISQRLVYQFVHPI
To be noted: protein: recombinant; tags: N-terminal GST; dsDNA, one strand shown. The method in brief: as §1

A further assay has as its target T10, ETV7 (Homo sapiens, UniProt Q9Y603 1-341).
T10 sequence: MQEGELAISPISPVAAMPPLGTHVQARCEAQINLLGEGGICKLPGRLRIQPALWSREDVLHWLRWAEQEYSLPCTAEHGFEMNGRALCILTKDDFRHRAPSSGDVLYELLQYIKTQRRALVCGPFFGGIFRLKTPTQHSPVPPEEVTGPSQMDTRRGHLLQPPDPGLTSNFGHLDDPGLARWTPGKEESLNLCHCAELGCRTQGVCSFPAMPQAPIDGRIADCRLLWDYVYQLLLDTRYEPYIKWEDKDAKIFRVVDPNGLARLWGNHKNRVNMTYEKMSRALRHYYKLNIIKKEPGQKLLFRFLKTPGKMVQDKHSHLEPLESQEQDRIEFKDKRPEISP
Conditions: protein: recombinant; tags: N-terminal GST; dsDNA, one strand shown. The method in brief:
as §1

A further assay deals with T11, ELF5 (Homo sapiens, UniProt Q9UKW6-2 1-255).
T11 sequence: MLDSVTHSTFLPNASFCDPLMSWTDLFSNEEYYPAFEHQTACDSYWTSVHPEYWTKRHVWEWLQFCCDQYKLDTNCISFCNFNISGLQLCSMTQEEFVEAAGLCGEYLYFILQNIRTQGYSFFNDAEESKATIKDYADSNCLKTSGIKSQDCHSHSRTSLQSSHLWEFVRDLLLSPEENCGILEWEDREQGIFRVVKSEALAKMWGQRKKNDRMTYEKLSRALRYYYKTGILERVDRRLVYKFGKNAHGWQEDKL
To be noted: protein: recombinant; tags: N-terminal GST; dsDNA, one strand shown. A digest of the protocol:
as §1

The next assay concerns the target T12, ETV3 (Homo sapiens, UniProt P41162-2 1-143).
T12 sequence: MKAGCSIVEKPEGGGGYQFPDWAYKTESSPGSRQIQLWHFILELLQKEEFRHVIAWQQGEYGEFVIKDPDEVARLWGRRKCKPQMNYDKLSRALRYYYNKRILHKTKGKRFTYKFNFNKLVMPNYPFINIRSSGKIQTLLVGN
To be noted: protein: recombinant; tags: N-terminal GST; dsDNA, one strand shown. A digest of the protocol: as §1

Another assay has as its target ETV6 (Homo sapiens, UniProt P41212 1-452). To be noted: protein: recombinant; tags: N-terminal GST; dsDNA, one strand shown. The method in brief: as §1

ELF4, sequence (Q99607 whole entry): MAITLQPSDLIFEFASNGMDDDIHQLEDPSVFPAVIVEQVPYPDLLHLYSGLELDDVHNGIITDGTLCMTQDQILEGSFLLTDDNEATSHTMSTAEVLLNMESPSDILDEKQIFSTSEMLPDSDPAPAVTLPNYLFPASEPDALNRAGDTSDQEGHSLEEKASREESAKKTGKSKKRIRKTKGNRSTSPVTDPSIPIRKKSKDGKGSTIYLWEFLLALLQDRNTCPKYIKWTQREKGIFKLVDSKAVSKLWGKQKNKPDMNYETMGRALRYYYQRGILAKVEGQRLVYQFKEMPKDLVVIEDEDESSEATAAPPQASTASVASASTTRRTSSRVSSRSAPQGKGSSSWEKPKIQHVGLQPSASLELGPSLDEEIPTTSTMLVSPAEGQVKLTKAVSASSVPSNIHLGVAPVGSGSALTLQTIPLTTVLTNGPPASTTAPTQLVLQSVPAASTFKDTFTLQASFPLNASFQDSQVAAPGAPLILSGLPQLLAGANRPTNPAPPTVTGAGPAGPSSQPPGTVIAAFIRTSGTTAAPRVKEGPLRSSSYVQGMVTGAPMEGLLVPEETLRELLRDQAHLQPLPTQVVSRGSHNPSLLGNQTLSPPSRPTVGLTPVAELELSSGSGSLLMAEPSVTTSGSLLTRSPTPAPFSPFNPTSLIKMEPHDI
CRX, sequence (O43186 whole entry): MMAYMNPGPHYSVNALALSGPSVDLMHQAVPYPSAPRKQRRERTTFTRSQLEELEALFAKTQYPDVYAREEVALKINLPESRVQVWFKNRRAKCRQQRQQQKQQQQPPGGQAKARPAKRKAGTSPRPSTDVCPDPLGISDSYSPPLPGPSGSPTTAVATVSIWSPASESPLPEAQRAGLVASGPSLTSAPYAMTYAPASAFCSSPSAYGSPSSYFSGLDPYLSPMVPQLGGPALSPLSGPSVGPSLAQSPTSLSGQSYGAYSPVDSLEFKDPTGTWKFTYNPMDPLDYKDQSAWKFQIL
HSF1, sequence (Q00613 whole entry): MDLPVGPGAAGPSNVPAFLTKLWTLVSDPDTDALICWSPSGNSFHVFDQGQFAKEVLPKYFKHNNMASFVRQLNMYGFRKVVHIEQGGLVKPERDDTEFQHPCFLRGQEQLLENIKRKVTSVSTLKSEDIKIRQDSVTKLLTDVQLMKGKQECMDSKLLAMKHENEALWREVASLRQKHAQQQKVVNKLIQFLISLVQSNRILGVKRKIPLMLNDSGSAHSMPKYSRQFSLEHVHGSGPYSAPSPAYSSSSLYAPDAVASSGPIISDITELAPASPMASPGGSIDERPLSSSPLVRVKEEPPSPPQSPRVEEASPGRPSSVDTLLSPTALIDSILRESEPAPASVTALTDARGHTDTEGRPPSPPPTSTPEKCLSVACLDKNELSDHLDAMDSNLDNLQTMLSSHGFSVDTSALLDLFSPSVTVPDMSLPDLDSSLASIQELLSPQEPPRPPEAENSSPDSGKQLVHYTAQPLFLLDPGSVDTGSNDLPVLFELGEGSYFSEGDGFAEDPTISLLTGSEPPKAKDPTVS
ETV1, sequence (P50549 whole entry): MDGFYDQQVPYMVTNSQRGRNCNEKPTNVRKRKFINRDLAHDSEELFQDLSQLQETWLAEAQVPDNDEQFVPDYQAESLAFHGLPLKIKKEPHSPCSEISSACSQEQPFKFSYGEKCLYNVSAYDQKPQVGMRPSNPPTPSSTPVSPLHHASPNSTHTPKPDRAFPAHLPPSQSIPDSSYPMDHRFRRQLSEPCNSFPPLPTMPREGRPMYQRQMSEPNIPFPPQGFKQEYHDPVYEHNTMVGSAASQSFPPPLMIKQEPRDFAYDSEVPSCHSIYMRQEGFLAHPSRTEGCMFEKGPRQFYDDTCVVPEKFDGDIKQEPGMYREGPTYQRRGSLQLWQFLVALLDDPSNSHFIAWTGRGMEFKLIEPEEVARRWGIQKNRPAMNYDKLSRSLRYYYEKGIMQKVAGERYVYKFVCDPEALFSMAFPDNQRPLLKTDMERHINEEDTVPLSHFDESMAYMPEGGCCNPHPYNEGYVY
ETV5, sequence (P41161 whole entry): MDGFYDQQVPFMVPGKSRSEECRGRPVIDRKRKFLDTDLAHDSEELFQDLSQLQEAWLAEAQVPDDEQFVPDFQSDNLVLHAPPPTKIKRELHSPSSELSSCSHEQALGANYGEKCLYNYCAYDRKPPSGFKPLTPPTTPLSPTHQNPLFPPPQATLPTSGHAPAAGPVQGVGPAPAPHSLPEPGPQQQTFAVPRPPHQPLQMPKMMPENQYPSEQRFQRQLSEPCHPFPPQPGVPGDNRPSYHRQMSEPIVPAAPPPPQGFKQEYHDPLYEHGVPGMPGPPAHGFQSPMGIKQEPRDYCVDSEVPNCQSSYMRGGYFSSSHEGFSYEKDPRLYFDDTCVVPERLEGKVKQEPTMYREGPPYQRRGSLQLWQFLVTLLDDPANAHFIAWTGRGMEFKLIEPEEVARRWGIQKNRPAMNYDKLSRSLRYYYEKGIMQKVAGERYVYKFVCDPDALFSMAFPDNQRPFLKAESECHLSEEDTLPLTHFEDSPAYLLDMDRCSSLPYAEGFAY
ETV6, sequence (P41212 whole entry): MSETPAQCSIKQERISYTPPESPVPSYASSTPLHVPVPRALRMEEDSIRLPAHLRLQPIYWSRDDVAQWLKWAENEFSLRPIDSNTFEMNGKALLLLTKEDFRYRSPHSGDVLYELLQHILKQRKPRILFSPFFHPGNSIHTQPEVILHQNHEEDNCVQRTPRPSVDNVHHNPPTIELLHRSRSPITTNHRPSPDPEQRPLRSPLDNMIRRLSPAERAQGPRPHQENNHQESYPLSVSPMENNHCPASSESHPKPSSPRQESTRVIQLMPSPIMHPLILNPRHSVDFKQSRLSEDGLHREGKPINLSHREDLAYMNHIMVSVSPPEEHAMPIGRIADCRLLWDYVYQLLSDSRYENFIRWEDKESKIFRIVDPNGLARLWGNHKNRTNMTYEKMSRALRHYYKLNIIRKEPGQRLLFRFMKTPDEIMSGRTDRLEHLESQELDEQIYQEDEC

TACTGT: the binding signal with FEV was 1.11 fold enrichment (6-mer frequency, TF over GST control); with ETV5, 1.15 fold enrichment (6-mer frequency, TF over GST control); with HSF1, 1.05 fold enrichment (6-mer frequency, TF over GST control); in the assay with SPIC it was 1.1 fold enrichment (6-mer frequency, TF over GST control); in the assay with ELF4, 1.12 fold enrichment (6-mer frequency, TF over GST control); in the assay with ELK4 it was 1.25 fold enrichment (6-mer frequency, TF over GST control). Besides, the binding signal with ETV2 is 1.34 fold enrichment (6-mer frequency, TF over GST control); in the assay with ELF3, 1.03 fold enrichment (6-mer frequency, TF over GST control); with CRX it was 1.11 fold enrichment (6-mer frequency, TF over GST control); in the assay with ETV1, 1.17 fold enrichment (6-mer frequency, TF over GST control); with ERF, 1.2 fold enrichment (6-mer frequency, TF over GST control); in the assay with ETV3L it was 1.15 fold enrichment (6-mer frequency, TF over GST control). The binding signal in the assay with ETS2 is 1.16 fold enrichment (6-mer frequency, TF over GST control); with SPDEF, 1.11 fold enrichment (6-mer frequency, TF over GST control); in the assay with ETV7, 1.04 fold enrichment (6-mer frequency, TF over GST control); in the assay with ELF5, 1.14 fold enrichment (6-mer frequency, TF over GST control); in the assay with ETV3 it was 1.13 fold enrichment (6-mer frequency, TF over GST control); with ETV6 it was 1.1 fold enrichment (6-mer frequency, TF over GST control).

The record behind these values is paper PMC7862700, “An all-to-all approach to the identification of sequence-specific readers for epigenetic DNA modifications on cytosine”.
